Consider 14 molecules from PubChem BioAssay.

Molecules are shown by their SMILES. Where “and” joins values, the source holds several entries; their conditions need not be identical. Equal values may be shown once. Calls of active or inactive are those of the source. The rule behind the calls is not given here.

The test is described as follows: inhibitors of hydroxyurea-induced Chk1 phosphorylation, primary screen, imaging, HeLa, phospho-Chk1 nuclear intensity (AID 1187). Note: test concentration not given here. Conditions: hydroxyurea-induced phospho-Chk1 immunofluorescence imaging, higher = more signal.
`C[N+](C)(C)CCCCNC(=O)[C@H]1C[C@H]2C(=O)N[C@@H](CCCC[N+](C)(C)C)C(=O)N2[C@H]1c1ccc(O)cc1`: the z-score was 0.605 (inactive) and -0.687 (inactive).

`C=CCN(C(=O)C(c1cccs1)N(C(=O)/C=C\C(=O)O)c1ccc(CCO)cc1)c1ccc(OC)cc1` (centres undefined): the z-score was 0.686 (inactive) and 0.548 (inactive).

Take `C[N+](C)(C)CCCCCCNC(=O)[C@H]1C[C@H]2C(=O)N[C@@H](CCCC[N+](C)(C)C)C(=O)N2[C@H]1c1cccc(OCCO)c1`: the z-score is 0.316 (inactive) and -0.109 (inactive).

In the case of `CCOC(=O)[C@@H]1CC2O[C@]23C[C@@H]1C(=O)N1CCC[C@@H]1[C@H]3O[Si](C)(C)C(C)(C)C` (some centres undefined), the z-score is 0.288 (inactive) and 0.549 (inactive).

In the case of `C[N+](C)(C)CCCCCCNC(=O)[C@H]1C[C@H]2C(=O)N[C@@H](CCCC[N+](C)(C)C)C(=O)N2[C@H]1c1ccc(O)cc1`, the z-score is -0.225 (inactive) and -0.0689 (inactive).

Regarding `C=CCN(CCCCC)C(=O)C1N(c2ccc(CCO)cc2)C(=O)C2C(C(=O)O)C3C=CC21O3` (centres undefined), the z-score is 0.0364 (inactive) and 0.181 (inactive).

With `C=C[C@@H](C)[C@@H](O)c1ccc(O)c2ccccc12`, the z-score was 1.17 (inactive) and 0.193 (inactive).

With `C=CCN(CCCCC)C(=O)C(c1cccs1)N(C(=O)/C=C\C(=O)O)c1ccc(CCO)cc1` (centres undefined), the z-score is 0.571 (inactive) and -0.0484 (inactive).

Consider `C#CCN1C(/C=C/c2ccccc2)C(=O)OC[C@H]1c1ccccc1` (some centres undefined), for which the z-score was -0.322 (inactive) and -0.239 (inactive).

On to `C[N+](C)(C)CCCCNC(=O)[C@@H]1C[C@@H]2C(=O)N[C@@H](CCCC[N+](C)(C)C)C(=O)N2[C@@H]1c1cccc(OCCO)c1`, for which the z-score is 0.0051 (inactive) and -0.229 (inactive).

In the case of `C=CCN(CCCCC)C(=O)C1N(c2c(Cl)cccc2CO)C(=O)C2C(C(=O)O)C3C=CC21O3` (centres undefined), the z-score is -0.669 (inactive) and 0.367 (inactive).

For `C=CCN(CCCC)C(=O)C(c1cccs1)N(C(=O)/C=C\C(=O)O)c1c(Cl)cccc1CO` (centres undefined), the z-score was 0.677 (inactive) and -0.0581 (inactive).

On to `CC(C)[Si]1(C(C)C)OCc2cc(C3CC3)nc(CCc3ccccc3)c21`, for which the z-score was 0.579 (inactive) and 0.548 (inactive).

Regarding `C[C@@]1([C@@H](NC(=O)Cc2ccccc2)c2ccc(-c3ccccc3)cc2)C[C@H]1C1CCCCC1`, the z-score is 1.03 (inactive) and 0.448 (inactive) and -0.21 (inactive).
